TIM10 inh = growth inhibitors of TIM10 yeast strain; S. cerevisiae TIM10 strain growth, BacTiter-Glo luminescence, 24 h; inhibition, % at 10 µM; 1.4% of 330,000 active;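 active means inhibition of 40% or more at the single tested concentration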;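 further: wild-type TIM10 isogenic control strain grown at permissive 25 °C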
PfHsp90 yeast 2 = reduces growth (ATP signal) of yeast expressing P. falciparum Hsp90; inhibition, % at 9.4 µM; AID 504621; S. cerevisiae expressing PfHsp90, BacTiter-Glo ATP, 48 h; yeast lacking PDR1 and PDR3 efflux regulators; 0.32% of 310,000 active;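 active means every replicate shows inhibition above about 80%, whatever the replicate mean, limit read from the data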;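 further: 0% = DMSO neutral controls and 100% = 20 µM radicicol positive controls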
SKKanGAS inh = inhibitors of SKKanGAS S. pyogenes growth in kanamycin (SK-promoter or general growth effect); 1.3% of 300,000 active; inhibition, % at 7.5 µM; BacTiter-Glo, 6 h;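 active means mean replicate score, as percent of positive control median, at least 50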;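 further: strain carries kanamycin resistance gene driven by streptokinase promoter and grows in 40 µg/ml kanamycin; loss of luminescence reflects streptokinase promoter inhibition or plain growth inhibition; 0% = median of DMSO wells and 100% = positive control at its reference dose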
tim23-1 inh = growth inhibitors of tim23-1 mutant yeast. S. cerevisiae tim23-1 growth, BacTiter-Glo luminescence, 24 h. inhibition, % at 20 µM. 1.3% of 330,000 active. AID 463212;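 active means growth inhibition of the mutant yeast at or above 50%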;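 further: temperature-sensitive mutant grown at 25 °C; plate controls were DMSO-treated mutant yeast for no effect and medium wells lacking yeast for full effect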
tim10-1 inh = inhibits growth of tim10-1 mutant yeast; inhibition, % at 20 µM; 2.2% of 330,000 active; S. cerevisiae tim10-1 ts strain growth, BacTiter-Glo, 24 h;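 active means inhibition of at least 40%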;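 further: mutant grown at 25 °C; 0% = DMSO wells with yeast and 100% = wells holding no yeast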
ATG4B inh = inhibitors of human ATG4B cysteine protease. Q9Y4P1. ATG4B cleavage of LC3-PLA2, NBD-HPC fluorescence, 1 h. inhibition, % at 8.33 µM. 0.51% of 340,000 active; in the data active means inhibition above about 40%
Target sequence (Q9Y4P1 whole entry, looked up): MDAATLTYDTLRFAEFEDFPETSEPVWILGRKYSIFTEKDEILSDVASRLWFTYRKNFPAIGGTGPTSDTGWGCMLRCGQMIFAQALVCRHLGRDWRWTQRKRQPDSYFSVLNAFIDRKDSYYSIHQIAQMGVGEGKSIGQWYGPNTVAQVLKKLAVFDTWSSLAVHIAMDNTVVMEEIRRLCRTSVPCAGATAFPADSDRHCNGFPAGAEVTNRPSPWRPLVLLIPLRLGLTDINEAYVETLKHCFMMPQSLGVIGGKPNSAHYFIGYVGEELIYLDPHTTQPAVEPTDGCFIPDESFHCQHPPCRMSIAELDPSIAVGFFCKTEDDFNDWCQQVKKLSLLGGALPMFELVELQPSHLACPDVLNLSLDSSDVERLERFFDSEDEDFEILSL
tim10-1 conf = tim10-1 yeast growth inhibition, confirmed; inhibition, % at 20 µM; shares compounds with tim10-1 inh; 56% of 7,400 active; S. cerevisiae tim10-1 ts strain growth, BacTiter-Glo, 24 h;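 active means inhibition of yeast growth at or above a set limit in either of two repeat tests at 20 µM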;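 further: tim10-1 mutant grown at permissive 25 °C to find synthetic lethal compounds; 0% = DMSO yeast wells and 100% = medium wells without yeast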
* hit, by the source's call; . = not tested or not shown; ! = repeats disagree. Shown are actives, neighbours in structure and some others; about 4.7% of the full set was active somewhere.

SMILES	TIM10 inh	PfHsp90 yeast 2	SKKanGAS inh	tim23-1 inh	tim10-1 inh	ATG4B inh	tim10-1 conf
Cc1ccccc1C(=O)N1CCN(c2ccc(NC(=O)c3ccc4c(c3)OCO4)cc2)CC1	11	.	9	29	44*	-9	29*
CCOC(=O)c1oc2nc(C(C)C)c3c(c2c1N)CCC3	21	12	-4	37	43*	-2	29
COc1cccc(/C=N/NC(=O)CCn2c3ccccc3c3ccccc32)c1	9	-19	15	7	6	.	.
CCOC(=O)COc1ccc2c(c1)c(C(C)=O)c(C)n2-c1ccccc1	.	-26	-6	.	.	5	.
C=C1CCN([C@H](C(=O)OCc2cccc(C)c2)C(C)C)S(=O)(=O)c2ccccc21	8	9	21	19	44*	3	8
CCN1CCN(c2ccc(S(=O)(=O)N3CCCCC3)cc2NC(=O)c2cccc(C)c2[N+](=O)[O-])CC1	9	-14	4	3	-2	1	.
Cc1nc2cc(-c3sccc3-n3cccc3)nn2c(C)c1C	20	-21	8	41	46*	-4	34*
C=C(C)CC1Nc2ccccc2NC1CC(=C)C (stereo not given)	34	9	2	43	42*	3	41*
Cc1ccc2c(CN3CCN(S(=O)(=O)/C=C/c4ccccc4)CC3)cc(=O)oc2c1	36	-16	32	47	40*	22	36*
Nc1nnc(SCC(=O)c2ccccc2)s1	-6	1	-7	4	10	-6	.
O=C(O)c1ccccc1C(=O)N1CCN(C(=O)c2ccccc2Cl)CC1	7	-28	-5	-10	3	-3	.
O=C(Nc1ccccc1N1CCOCC1)c1ccc2ccccc2n1	15	.	5	26	41*	-9	27
Fc1ccc(Cn2nnnc2C(c2ccc(Cl)cc2)N2CCSCC2)cc1 (stereo not given)	40	17	0	35	42*	-11	31
CCCN1CCN(C(=O)C2CCN(c3ncnc4c3nc3n4CCCCC3)CC2)CC1	-3	-38	0	-13	-13	0	.
Cc1ccc(Cn2c(=S)[nH]c3ccc(N4CCOCC4)cc3c2=O)o1	15	.	9	14	46*	-3	22
CC(C)c1ccc(NS(=O)(=O)c2ccc(-n3cccn3)cc2)cc1	11	-4	-1	30	45*	0	8
CCCCCCOc1ccc(N2C(=O)CC(N3CCN(CCN=CC4C(=O)CC(C)(C)CC4=O)CC3)C2=O)cc1 (stereo not given)	22	23	18	20	43*	-8	41*
CCN(CC)C(=S)SCC(=O)c1ccccc1	2	-8	5	18	10	20	.
CC(C)N=C1NN=C(c2cccs2)CS1	11	-20	-1	16	-11	-6	.
CCOc1ccccc1NC(=O)COC(=O)c1ccc2ccccc2n1	-10	16	.	-10	-2	3	.
O=S(=O)(c1ccccc1)c1nc(-c2ccccc2)oc1N1CCOCC1	19	10	-4	35	20	-3	.
COc1ccc(OCc2cc(C(=O)N3CCN(C4CCCC4)CC3)no2)c(Cl)c1	22	12	-1	27	43*	-14	33*
Cc1ccc(C)c2c1[nH]c1ccccc12	31	2	5	25	41*	-8	38*
N#C/C(=C\C=C\c1ccccc1[N+](=O)[O-])C(=O)NCc1ccccc1	38	-8	1	49	45*	5	35*
Cc1[nH]n(-c2ccccc2)c(=O)c1C(c1cccc([N+](=O)[O-])c1O)c1c(C)[nH]n(-c2ccccc2)c1=O	7	4	19	33	42*	9	23
SMILES	TIM10 inh	PfHsp90 yeast 2	SKKanGAS inh	tim23-1 inh	tim10-1 inh	ATG4B inh	tim10-1 conf
CCCn1nc(C(=O)OCC(=O)c2c(N)n(C)c(=O)n(C)c2=O)c2ccccc2c1=O	8	27	-4	0	7	5	.
O=C(NC1CCCCC1)/C(=N\O)c1ccccn1	-11	.	-3	-8	-14	0	.
CCOC(=O)CNC(=O)c1ccc(Cl)s1	-21	.	-5	10	2	2	.
COc1c(/C=C2\SC(=Nc3ccccc3Cl)NC2=O)cccc1[N+](=O)[O-]	24	-11	16	47	44*	13	45*
CC1Oc2ccccc2N(CC(=O)NC2CCCC2)C1=O (stereo not given)	-5	-22	1	3	3	-7	.
N#CC1=C2N=C(N)c3c(sc4c3CCCCC4)N2C2=C(C(=O)CCC2)C1c1ccccc1 (stereo not given)	2	-7	13	19	27	-10	.
CCCCNc1ncnc2c1cnn2Cc1ccc(Cl)cc1	9	10	-3	23	40*	-11	11
CCOP(=O)(OCC)/C(C#N)=C/c1ccc([N+](=O)[O-])cc1	20	1	2	39	29	-5	.
Clc1ccc(NNc2ccnc3cc(Cl)ccc23)cc1	9	.	-12	-10	12	2	.
COc1ccc(-n2nc(C(=O)NCC(=O)N3CCC(C)CC3)c3ccccc3c2=O)cc1	-1	-15	6	31	22	-6	.
O=C(O)CC/C(=N\Nc1ccc(Cl)cc1)c1cccs1	10	19	-4	36	41*	-13	14
O=C(O/N=C(/c1ccccc1)c1ccncc1)c1cccc(F)c1	39	-16	2	37	29	12	.
Cc1ccc(/C=N/NC(=O)c2ccncc2)s1	-15	-8	-2	3	-9	8	.
COc1ccc(-n2c(Cc3cccn3C)nnc2SCC(=O)Nc2ccc(Cl)cc2)cc1	19	29	8	46	42*	19	14
Oc1ccc(CN2CCN(Cc3ccccc3)CC2)c2cccnc12	17	.	6	-40	21	-5	.
N=c1c2c(-c3ccccc3)c(-c3ccccc3)n(Cc3ccco3)c2ncn1CCCN1CCOCC1	-13	.	-3	8	12	-3	.
FC(F)Oc1ccc(/C=N/c2c(-c3ccc(OC(F)F)cc3)nc3n2CCS3)cc1	6	0	9	9	47*	-16	24
C/C(=N\NC(=O)CCc1c[nH]c2ccccc12)c1ccc([N+](=O)[O-])cc1	13	5	6	4	9	-17	.
COc1ccc(CN(C(=O)CN2C(=O)C(C)Oc3ccccc32)C2CCCC2)c(OC)c1 (stereo not given)	31	-11	0	44	41*	3	29
CNS(=O)(=O)c1ccc(C(=O)NCC(=O)NCC2COc3ccccc3O2)cc1 (stereo not given)	-5	0	.	-10	-1	-2	.
Cc1ccc(N2C(=O)CC(Sc3nc(-c4ccccc4)c4cc(Cl)ccc4n3)C2=O)c(C)c1 (stereo not given)	2	-10	7	-9	14	-3	.

Assay outcomes as filed in PubChem.
